# Compounds with a hit are over-represented: about 7.6% of the library has one in this group of screens.
# ELG1 repair inh: blocks ELG1-dependent DNA repair in HEK293T cells; HEK293T ELG1-luciferase reporter, luminescence, 16 h; DNA damage induced by 5-fluorouridine; 2.3% of 330,000 active; Potency, µM (highest dose often 46.1 µM), actives largely listed as inhibitors; AID 504467; also: nearly all actives have a fitted effect of over 55% in size
#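 Overnight (16 hr) co-exposure of 2,000 cells/well to 5-fluorouridine and compound at 37 °C preceded detection. Luciferase was quantified via ONE-Glo luminescence; loss of signal denotes inhibition.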
# BRCA1 expr up: activators of BRCA1 expression | MCF7-BRCA1-FFLuc reporter, luminescence, 48 h; response scale: scaled: vehicle 0%, 10 µM genistein 100% | Potency, µM (titrated, usually from 46.1 µM), most hits filed as activators | 1.1% of 380,000 active | AID 624202; also: nearly all actives have a fitted effect of over 80% in size
#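 Cells: MCF7-BRCA1-FFLuc, 2000/well. Exposure: 48 h, 37 °C, 5% CO2. Read: luminescence, 15 min post-substrate. Controls: genistein 10 microM (maximal activation), DMSO (neutral).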
# RORgamma inh: inhibitors of mouse ROR gamma transcriptional activity | Drosophila S2 Gal4-RORgamma UAS-luciferase reporter, 20 h | Potency, µM (doses to about 53.6 µM), actives largely listed as inhibitors | 5.4% of 310,000 active; also: nearly all actives have a fitted effect of over 60% in size
# Target sequence (P51450 whole entry, looked up, the tested form may be a part): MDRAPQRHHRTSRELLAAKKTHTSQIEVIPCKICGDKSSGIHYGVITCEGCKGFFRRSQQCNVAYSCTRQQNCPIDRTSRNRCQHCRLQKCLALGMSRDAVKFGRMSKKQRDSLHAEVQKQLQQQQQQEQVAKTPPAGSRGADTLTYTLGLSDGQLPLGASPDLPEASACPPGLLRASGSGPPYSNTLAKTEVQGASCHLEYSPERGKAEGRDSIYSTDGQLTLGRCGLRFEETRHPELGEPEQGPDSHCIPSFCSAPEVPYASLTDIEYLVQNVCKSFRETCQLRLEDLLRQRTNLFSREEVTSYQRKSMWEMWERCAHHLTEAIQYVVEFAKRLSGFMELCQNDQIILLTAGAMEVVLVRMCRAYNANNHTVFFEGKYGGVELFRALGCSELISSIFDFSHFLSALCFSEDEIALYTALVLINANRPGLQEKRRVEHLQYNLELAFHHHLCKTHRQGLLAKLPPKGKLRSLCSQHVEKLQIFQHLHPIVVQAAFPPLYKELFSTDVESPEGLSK
#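 Luciferase reporter read in Schneider cells carrying Gal4-RORγ (mouse) and UAS-Photinus luciferase; cells given compound 1 h before 700 uM copper sulfate induction, then incubated 20 h at ambient temperature.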
# VP16 counter: Gal4-VP16 reporter inhibition counter-screen; 3.5% of 310,000 active; Potency, µM (highest dose often 53.6 µM), most hits filed as inhibitors; Drosophila S2 Gal4-VP16 UAS-luciferase, luminescence, 20 h;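 also: Gal4-VP16 expression switched on by copper sulfate through the metallothionein promoter; nearly all actives have a fitted effect of over 50% in size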
# Giardia kill: Giardia lamblia killing. activity change, % at 7.66 µM, hits read low. Giardia lamblia trophozoite viability. 0.15% of 340,000 active. AID 540267; in the data active = activity change below about -80%; inconclusive = between about -30% and that limit;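 also: parasites exposed to compound for two days anaerobically before the ATP read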
#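 Giardia lamblia trophozoites (100 cells/well) were incubated with compounds for 48 h at 37 deg C under anaerobic conditions. Viability was read as ATP content by one-step luminescence after 15-30 min at room temperature.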
# p53 reactivation: restores transcriptional activity of mutant p53; H1299 p53-A138V BP100-luciferase reporter, luminescence, 24 h; Potency, µM (titrated, usually from 92.2 µM), most hits filed as activators; 0.063% of 320,000 active; AID 504706; also: nearly all actives have a fitted effect of over 45% in size
#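 H1299 (p53-null), stable ts p53-A138V + BP100-Luc; 1000 cells/well, Opti-MEM/10% FBS; cpd 4 pt, 1:5; 24 h, 37 deg C, 5% CO2; detection reagent 10 min RT; luminescence.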
# Hits are given with their value; - = inactive; ? = inconclusive; . = no result shown; [ ] = dose if it differs, or a comment. Unless noted, calls follow the shape of the dose curve; as a rule, active = well fitted curve in the direction sought with a large enough effect; inconclusive = small, poorly fitted or top-dose-only effect, or another doubt; inactive = no such curve, though single readings can be large; an effect the other way counts as inactive or inconclusive.
SMILES,ELG1 repair inh,BRCA1 expr up,RORgamma inh,VP16 counter,Giardia kill,p53 reactivation
O=C(c1cc2sccc2n1Cc1ccc(F)cc1)N1CCN(c2nc3ccccc3s2)CC1,?,-,?,11µM,-,-
C[C@@H]1CCCCO[C@H](CN(C)Cc2ccc(C(=O)O)cc2)[C@@H](C)CN([C@H](C)CO)C(=O)c2cc(NC(=O)CCC(F)(F)F)ccc2O1,.,-,.,.,.,.
O=C1/C(=C/c2cccnc2)Oc2cc(OS(=O)(=O)c3ccccc3)ccc21,-,-,-,?,-,-
O=C(CNC(=O)c1ccc(F)cc1)N/N=C/c1cc(Br)ccc1OCc1ccccc1,?,-,-,-,?,-
Cc1cc(C)c2sc(N(CCCN(C)C)C(=O)c3ccc(Br)s3)nc2c1,-,-,?,-,-,-
COc1ccc(-c2cn3c(C)c(C(=O)Nc4cccc(C)n4)sc3n2)cc1,?,-,7.1µM,11µM,-,-
O=C(COc1ccccc1Br)NCc1ccccn1,?,11µM,-,-,-,-
O=C(N/N=C/c1ccncc1)c1ccccc1OCc1ccc(Br)cc1,7.31µM,-,-,-,-,-
CCOC(=O)c1cnc2ccc(C)cc2c1N(C)Cc1ccccc1,?,-,-,-,-,-
O=C(CSc1n[nH]c(-c2ccccn2)n1)Nc1ccccc1,?,-,?,?,-,-
COc1cc2c(cc1OC)C1C(=O)c3ccc4c(c3OC1CO2)C=CC(C)(C)O4 (configuration not stated),.,.,?,0.126µM,.,.
COc1ccc(CCNC(=O)c2ccc(SC)cc2OC)cc1,?,-,-,-,-,-
CCN1CCN(C(=O)Nc2ccc(OC)cc2OC)CC1,-,-,-,-,-,-
Cc1cccn2cc(-c3ccccc3)nc12,?,2µM,11.2µM,-,-,?
O=C(COC(=O)c1cc([N+](=O)[O-])ccc1N1CCOCC1)c1ccc(OC(F)F)cc1OC(F)F,21µM,-,.,.,-,-
CCN(CC(=O)Nc1ccc(OC)cc1)C(=O)c1ccc(N2C(=O)CCC2=O)cc1,-,-,.,.,-,-
COc1ccccc1NC(=O)CSc1n[nH]c(-c2ccco2)n1,.,-,.,.,-,.
Brc1ccc2c(c1)OCCOCCOc1cc(Br)ccc1OCCOCCOCCO2,20.6µM,-,?,-[0.365 µM],-,-
COc1ccc(C(Nc2cc(C)ccn2)c2ccc3ccc(C)nc3c2O)cc1 (configuration not stated),?,-,2.5µM,3.5µM,-,-
O=C(c1ccccc1)N1N=C(C(F)(F)F)CC1(O)c1ccc(F)cc1 (configuration not stated),-,-,20µM,?,-,.
O=C(CNC(=O)c1ccccc1O)N/N=C/c1cc(Br)ccc1OC(=O)/C=C/c1ccco1,4.11µM,-,5.62µM,-,-,-
Cc1ccccc1-n1c(SCC(=O)Nc2ccccc2)nc2nc3c(cc2c1=O)CCCC3,23µM,-,-,-,-,-
Cc1cccc(OCC(=O)Nc2cc(NC(=O)COc3cccc(C)c3C)cc(C(=O)O)c2)c1C,?,-,.,.,-,.
CCC1Cc2cc(O)ccc2C2=C1c1ccc(O)cc1CC2CC (configuration not stated),.,.,?,13µM,.,.
COc1cccc([C@@H]2Oc3ccc(Br)cc3C[C@H]2OC(=O)N[C@H]2CCCc3ccccc32)c1,.,.,-,-,.,.
SMILES,ELG1 repair inh,BRCA1 expr up,RORgamma inh,VP16 counter,Giardia kill,p53 reactivation
CCOC(=O)c1sc(NC(=O)c2ccc(C)s2)cc1C,?,?,1.26µM,?,?,-
CCCCN(C=O)c1c(CC)nc2c(OCC3CCCCC3)cccn12,.,-,.,.,.,.
Brc1ccccc1-c1nnc(-c2cccnc2)o1,?,-,-,-,-,?
CCC1SC2=NC(C)=C(C(=O)OC)C(c3ccc(C(=O)OC)cc3)N2C1=O (configuration not stated),-,-,-,-,-,-
CCCC(=O)N1CCN(c2ccc(NC(=O)c3ccc([N+](=O)[O-])o3)cc2Cl)CC1,?,-,20µM,?,-82,-
COCCn1c(C)cc(/C=C2/SC(=O)N(C(C)C(=O)OC)C2=O)c1C (configuration not stated),?,?,-,-,?,-
CC(C)(C)c1cc(Cl)c(O)c(NC(=S)NC(=O)c2cccnc2)c1,9.2µM,-,0.16µM,0.89µM,-,-
